FBW7 activator = activators of human E3 ligase FBW7; Q969H0; AlphaScreen FBW7–phospho-cyclin E peptide binding, activator screen; normalized activity (activation), % at 26.1 µM; actives 0.13% (n = 650,000); AID 1259310; in the data active = normalized activity above about 1.9%;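 note: purified mutant Fbw7 with reduced substrate affinity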
TEAD-YAP block = TEAD-YAP interaction inhibition; HEK-TIYL cells, TEAD-Gal4/YAP UAS-luciferase luminescence; inhibition, % at 9.12 µM; actives 1.4% (n = 640,000); AID 1259422; in the data active = inhibition above about 32%;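 note: 0% = median of test compound wells and 100% = reference inhibitor wells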
GPR151 activ = activates the human receptor GPR151; PathHunter beta-arrestin GPR151 cells, luminescence; activation, % at 11.2 µM; actives 1% (n = 650,000); AID 1508602; in the data active = activation above about 4.9%;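 note: 0% = median of compound wells and 100% = cells with positive control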
Target sequence (Q8TDV0 whole entry, looked up): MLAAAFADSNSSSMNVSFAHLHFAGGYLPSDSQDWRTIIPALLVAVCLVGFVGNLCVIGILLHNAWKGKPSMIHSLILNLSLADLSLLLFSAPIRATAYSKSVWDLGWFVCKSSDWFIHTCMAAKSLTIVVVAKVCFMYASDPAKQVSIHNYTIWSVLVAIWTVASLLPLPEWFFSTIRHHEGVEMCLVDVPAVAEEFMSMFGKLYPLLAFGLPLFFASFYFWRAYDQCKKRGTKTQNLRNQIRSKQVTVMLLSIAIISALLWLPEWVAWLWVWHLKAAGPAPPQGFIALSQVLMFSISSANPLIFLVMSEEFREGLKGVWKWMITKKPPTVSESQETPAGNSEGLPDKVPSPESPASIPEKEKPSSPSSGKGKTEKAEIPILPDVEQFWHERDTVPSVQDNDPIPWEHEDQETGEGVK
MITF inh = blocks human microphthalmia-associated transcription factor; O75030; AlphaScreen MITF homodimerization, bead proximity signal; inhibition, % at 2.6 µM; actives 0.91% (n = 650,000); AID 1259374; in the data active = inhibition above about 50%;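 note: 0% = vehicle wells with protein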
GPR151 conf act = confirmation of human GPR151 activators; GPR151 PathHunter beta-arrestin cells, luminescence, 90 min; % of EA-reagent control over plate median; activation, % at 11.2 µM; 6,700 tested, under 10 active; shares compounds with GPR151 activ;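 active = mean percent activation across replicates above the confirmation screen cutoff of 4.91%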
GPR119 counter = GPR119 activation, counter-screen for GPR151 activators. shares compounds with GPR151 activ. GPR119 PathHunter beta-arrestin cells, luminescence, 90 min; 0 = compound-well median, 100 = enzyme-acceptor control. activation, % at 11.2 µM. actives 0.3% (n = 6,700). AID 1508611;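 active = mean percent activation in the counterscreen above 29.09%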;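 note: counterscreen on off-target GPR119 to flag nonselective hits from the GPR151 activator screen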
Starred values were filed as active, the others as inactive; . = not tested or not shown. A selection: hits, their analogues and other compounds. The true share with any hit is near 3.5%.

SMILES	FBW7 activator	TEAD-YAP block	GPR151 activ	MITF inh	GPR151 conf act	GPR119 counter
COc1ccc(NC(=O)CC(C)S(=O)(=O)c2ccc3c(c2)OCC(=O)N3)cc1OC (stereo not drawn)	0	-1	9.6*	-15	-1	-6
CC(C)N(Cc1nccn1C)C(=O)CCc1nnc(CCc2c[nH]c3ccccc23)o1	0	3	1	-10	.	.
CN1C(=O)Cc2cc(S(=O)(=O)NC3CC3)ccc21	0	-2	0	8	.	.
Clc1cccc(-c2cnn3c(NCc4cccs4)ccnc23)c1	0	-35	0	-10	.	.
O=C1/C(=C\c2cccs2)CC2CC1C/C(=C/c1cccs1)C2=O	0	2	-2	24	.	.
CCOc1ccc(OCc2ccc(C(=O)NNC(=O)CC(C)(C)C)cc2)cc1	0	-67	-2	-1	.	.
Cc1ccc(N2CC(c3nc(-c4ccc(N(C)C)cc4)no3)CC2=O)cc1C (stereo not drawn)	-1	6	1	6	.	.
CC(=O)O[C@]1(C(C)=O)CC[C@H]2[C@@H]3C=C(Cl)C4=CC(=O)CC[C@]4(C)[C@H]3CC[C@@]21C	0	.	5.2*	16	0	15
CC(=O)c1ccc(Oc2ccc(-c3cnc4ccccc4n3)cc2[N+](=O)[O-])cc1	0	-4	0	2	.	.
Fc1ccc(CN2CCCC(c3ccn[nH]3)C2)cc1F (stereo not drawn)	0	2	1	-4	.	.
O=C(CCN1N=C(c2ccccc2)CCC1=O)NCc1ccc2c(c1)OCO2	0	8	7.2*	-1	0	-5
O=C(NCCCSc1ccc(Br)cc1)Nc1ncccn1	0	10	5.2*	8	1	7
COc1ccc(N2C(=O)CSC23C(=O)Nc2ccc(Br)cc23)cc1 (stereo not drawn)	0	9	-1	4	.	.
Brc1cccc(CN2CCN(Cc3ccccn3)CC2)c1	0	-3	-1	45	.	.
O=C(CSc1ccc(Br)cc1)Nc1ccc([N+](=O)[O-])cc1	0	13	6.4*	6	1	-14
COc1cccc(CNc2nn[nH]n2)c1OC	0	8	8.4*	12	-1	-7
Cc1c(C(=O)NCc2cccnc2)sc2ncn(Cc3cccc(F)c3)c(=O)c12	0	0	-1	3	.	.
COC(=O)c1c(NC(=O)/C=C\C(=O)O)sc(C)c1C	0	-1	14*	21	-1	3
Cc1ncsc1CCCNC(=O)CC1C(=O)NCCN1C/C=C/c1ccccc1 (stereo not drawn)	0	-8	1	4	.	.
Cc1ccc(NC(=O)CSc2ncn[nH]2)cc1	0	17	-2	6	.	.
Cc1cc(C)n2nc(C(=O)N/N=C/c3ccccc3)nc2n1	0	-4	10*	-1	-1	-8
S=C(Nc1ccc2c(c1)OCO2)Nc1cnccn1	0	-25	5.6*	9	1	0
O=C(Cc1ccccc1)Nc1ccc(Br)cc1	0	-10	0	0	.	.
N#CCCNc1cc(-c2ccc(F)cc2)nc(-c2cccnc2)n1	0	5	-2	1	.	.
O=C(/C=C/c1ccc(F)cc1)NCCc1ccc(S(=O)(=O)N2CCCC2)cc1	0	-2	-1	8	.	.
SMILES	FBW7 activator	TEAD-YAP block	GPR151 activ	MITF inh	GPR151 conf act	GPR119 counter
O=C1c2ccccc2C(=O)N1CCCCN(C(=O)c1ccc([N+](=O)[O-])cc1)c1ccc(Cl)cc1	0	-10	-2	1	.	.
Cc1ccc(NS(=O)(=O)c2ccc(NC=O)cc2)cc1C	0	15	5.8*	5	0	-2
COc1ccc(N2C(=O)C3CCCN3C2c2ccccc2OC)cc1 (stereo not drawn)	0	-7	6.1*	-13	0	-8
CC(C)CCNC(=O)c1noc2c1COc1ccccc1-2	0	-72	6.6*	3	-1	-18
COc1ccccc1-c1nc(C2CCCN2C(=O)CC(C)CC(=O)O)n2ccccc12 (stereo not drawn)	-1	0	0	-14	.	.
CCc1ccc2c(c1)/C(=C/C(=O)c1cccs1)C(=O)N2	0	0	17*	-26	1	-3
O=C(COc1ccc(Cl)cc1Cl)NC1CC2CCC1C2 (stereo not drawn)	1	-6	5.3*	-4	0	9
CN(CC(=O)Nc1ccccc1F)S(=O)(=O)c1cccc2cnccc12	0	37*	5.4*	6	0	-6
CCN(CC)CCn1c(N)c(C(=O)Nc2ccccc2C)sc1=S	0	2	6.0*	3	1	10
CCC(C)c1ccc(NC(=O)N2CCOCC2)cc1 (stereo not drawn)	0	-57	5.4*	12	-1	-8
COc1ccc(OCC(=O)NCCSc2ccccc2)cc1	0	-22	10*	1	0	7
CCOC(=O)N1CCN(C(=O)Cn2cnc3ccccc32)CC1	0	7	1	0	.	.
O=C1C(c2ccc(F)cc2)N(C2CCCCC2)C(=O)CN1C1CCCCCC1 (stereo not drawn)	1	11	8.6*	6	3	9
COc1ccc(C(=O)NC(C)(C)CC(C)(C)C)cc1[N+](=O)[O-]	0	-10	6.6*	11	0	0
COc1ccccc1CNC(=O)CC1S/C(=N\N=C\c2ccccc2)NC1=O (stereo not drawn)	0	10	2	20	.	.
COc1ccc(C(=O)N2N=C(c3ccc(C)cc3)CC2(O)C(F)(F)F)cc1 (stereo not drawn)	0	-1	-1	3	.	.
CCOC(=O)c1cc2c(ccc3ccccc32)o1	0	-20	-1	17	.	.
COc1ccc(/C=N/Nc2ccc(S(=O)(=O)O)cc2)cc1	-1	3	-1	-2	.	.
CN1CCC(N(C)Cc2cc([N+](=O)[O-])ccc2O)CC1	0	2	6.0*	10	0	1
Cc1cc(-n2ncc(C#N)c2N)nc2ccccc12	0	-34	-1	-1	.	.
Cn1cccc1/C=C1\SC(=S)NC1=O	0	-2	5.1*	11	0	-6
O=C1NC2(CCCCC2)N(C(=O)c2ccccc2F)C2=C1CCCC2	0	1	1	13	.	.
COCc1cc(C)nc(SCC(=O)Oc2ccccc2)c1C#N	0	1	-1	-9	.	.
Cc1ccc(S(=O)(=O)Nc2cncc(C(=O)Nc3ccc(C(F)(F)F)cc3)c2)cc1	0	0	3	2	.	.
O=C(Nc1ccc(Br)cc1F)NC1CCCCC1	0	-45	6.6*	-4	1	0
COCCOC(=O)C1=C(C)NC2=C(C(=O)CCC2)C1c1ccc(Cl)c([N+](=O)[O-])c1 (stereo not drawn)	0	-7	1	47	.	.
COc1ccc(Nc2nc(N)nc(CN3C(=O)c4ccccc4C3=O)n2)cc1	0	0	6.9*	3	0	-2
O=C(NCCN1CCOCC1)c1ccc2nc(N3CCN(Cc4ccc5c(c4)OCO5)CC3)sc2c1	0	9	6.8*	-8	0	-4

Screens: PubChem, The Scripps Research Institute Molecular Screening Center
